Screening results: PubChem, National Center for Advancing Translational Sciences (NCATS)
KB-3-1 cytotox: kills parental KB-3-1 adenocarcinoma cells | KB-3-1 viability, CellTiter-Glo ATP luminescence, 72 h | Potency, µM (titrated, usually from 46.1 µM), most hits filed as cytotoxic | actives 1.4% (n = 400,000); also: % is scaled to controls: 0 for no effect and ±100 for the full control effect; nearly all actives have a fitted effect of over 60% in size
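Parental KB-3-1 viability, qHTS format: 72 h compound exposure, 37 °C; CellTiter-Glo; media-only wells and DMSO plates as controls; concentration-effect fits on corrected data.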
PINK1 modulator: PINK1 expression modulation | PINK1 immunofluorescence, high-content cytometry, 24 h | Potency, µM (highest dose often 76.6 µM), for inactives: at the top dose activation (PINK1 increase), hits mostly activators | actives 0.2% (n = 410,000); active = well fitted activation curve with a large enough effect; inconclusive = small, poorly fitted or top-dose-only effect; cell line not stated here; also: % of control where 0% means no effect; nearly all actives have a fitted effect of over 65% in size
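A stable cell line was treated with compounds at 5 concentrations for 24 hours, with CCCP as control. PINK1 levels and mitochondrial localization were measured by immunofluorescence with mitochondrial, cell and nuclear markers after fixation, read by laser-scanning cytometry.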
12-LOX inh: inhibitors of human 12S-lipoxygenase ALOX12 | purified 12hLO, xylenol orange hydroperoxide absorbance | Potency, µM (highest dose often 108 µM), for the others: top-dose activity change, negative = inhibition, hits mostly inhibitors | actives 1.1% (n = 580,000) | AID 1671190; also: % is scaled to controls: 0 for no effect and ±100 for the full control effect
Target sequence (P18054 whole entry, looked up): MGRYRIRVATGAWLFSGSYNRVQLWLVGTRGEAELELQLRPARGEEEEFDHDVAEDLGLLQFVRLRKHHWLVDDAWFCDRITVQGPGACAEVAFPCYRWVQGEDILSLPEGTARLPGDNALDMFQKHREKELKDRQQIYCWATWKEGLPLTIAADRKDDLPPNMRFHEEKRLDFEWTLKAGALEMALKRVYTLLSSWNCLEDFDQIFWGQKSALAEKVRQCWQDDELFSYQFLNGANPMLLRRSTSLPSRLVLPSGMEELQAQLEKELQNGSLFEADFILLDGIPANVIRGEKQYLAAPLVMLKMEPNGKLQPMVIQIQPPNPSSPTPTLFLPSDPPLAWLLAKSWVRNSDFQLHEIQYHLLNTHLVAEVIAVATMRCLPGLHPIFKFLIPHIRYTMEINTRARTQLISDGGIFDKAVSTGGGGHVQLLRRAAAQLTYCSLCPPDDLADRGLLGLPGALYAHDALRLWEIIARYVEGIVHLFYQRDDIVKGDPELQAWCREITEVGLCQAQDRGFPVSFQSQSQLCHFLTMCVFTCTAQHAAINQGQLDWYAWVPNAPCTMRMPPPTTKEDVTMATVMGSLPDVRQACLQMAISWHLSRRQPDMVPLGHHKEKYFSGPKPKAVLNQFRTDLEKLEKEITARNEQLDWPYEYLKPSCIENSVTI
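Purified human 12hLO at 150 nM in 25 mM Hepes, 0.01% Triton X-100, pH 7.0, preincubated 15 min at room temperature with compound. Reaction started with 40 uM arachidonic acid, 30 min at room temperature. Hydroperoxide measured by Fe-xylenol orange, 573/405 nm absorbance ratio.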
SW480 rereplic: induces DNA re-replication in SW480 colon adenocarcinoma cells. SW480 DNA re-replication, Hoechst DNA content imaging, 48 h. Potency, µM (series often up to 46.1 µM), without a hit: at the top dose re-replication activation, actives largely listed as activators. actives 1.8% (n = 340,000). AID 624297; also: % of control where 0% means no effect; nearly all actives have a fitted effect of over 55% in size
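Readout is total intensity of Hoechst-stained nuclei, excited at 405 nm and collected at 500-530 nm. Compound treatment lasted 48 hr at 37 C in 5% CO2 before staining.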
KB-V1 cytotox: kills drug-selected multidrug resistant KB-V1 cells. actives 3.4% (n = 400,000). AID 1347076. Potency, µM (highest dose often 46.1 µM), most hits filed as cytotoxic. KB-V1 MDR cells viability, CellTiter-Glo, 72 h; also: % is scaled to controls: 0 for no effect and ±100 for the full control effect; nearly all actives have a fitted effect of over 60% in size
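KB-V1, DMEM (no phenol red) + 10% FBS; cpd pin-transferred, titration series; 72 h, 37 degrees C; CellTiter-Glo, luminescence. Data normalized, curve-fit.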
MCF10A rereplic: inducers of DNA re-replication in MCF 10A breast cells | MCF 10A DNA re-replication, Hoechst nuclear intensity, 48 h | Potency, µM (series often up to 46.1 µM), for inactives: top-dose activity, positive = re-replication, usual class: activators | actives 2.9% (n = 350,000) | AID 624296; also: % of control where 0% means no effect; nearly all actives have a fitted effect of over 50% in size
* marks the source's active call; other numbers are inactive results; i = inactive; u = inconclusive; x = not tested or not shown; [ ] = remark or other dose. Most compounds without a hit are left out; they make up all but 5.8% or so of the library. Unless noted, calls follow the shape of the dose curve; as a rule, active = well fitted curve in the direction sought with a large enough effect; inconclusive = small, poorly fitted or top-dose-only effect, or another doubt; inactive = no such curve, though single readings can be large; an effect the other way counts as inactive or inconclusive. Potency is read from the fitted curve at half-maximal effect.

SMILES	KB-3-1 cytotox	PINK1 modulator	12-LOX inh	SW480 rereplic	KB-V1 cytotox	MCF10A rereplic
C#CCN(C)C[C@H]1CN2CC[C@H]1C[C@@H]2CNC(=O)NC(C)C	x	x	34%[176 µM]	x	x	x
Cc1nn(Cc2ccccc2)c(Cl)c1C(=O)OC(C)C(=O)Nc1ccc(F)cc1Cl (configuration not stated)	i	15%	-7%	7%	3.3µM*	21µM*
O=c1ccc2cc(O[C@H]3O[C@@H](CO)[C@@H](O)[C@@H](O)[C@@H]3O)c(O)cc2o1	x	x	x	2%[20.6 µM]	x	u
COc1cc(C2SCC(=O)Nc3c2c(C)nn3-c2ccccc2)cc(OC)c1OC (configuration not stated)	i	1%	-5%	-2%	i	1%
O=C(Nc1ccc(Br)cc1)c1cc(Br)cc(Br)c1O	x	x	40µM*	-3%	x	u
C[N+](C)(Cc1ccccc1)CC(Br)CBr (configuration not stated)	x	x	-46%	x	x	x
COC[C@H]1C[C@@H](NC2CCOCC2)[C@H](O)[C@@H]1O	x	x	31%[176 µM]	x	x	x
Cc1cc(N2CCNC[C@@H]2C)ccc1N1CCN[C@@H](C)C1	x	x	45µM*	x	x	x
CC[C@H]1CN2CC[C@H]1C[C@@H]2CNS(=O)(=O)c1cccc(F)c1	x	x	13%[176 µM]	x	x	x
Cc1ccc(C(=O)NC[C@H]2C[C@@H]3CCN2C[C@@H]3c2cc(C3CCCCC3)nn2C)cc1	x	x	3%[176 µM]	x	x	x
CC12CCC(=O)C=C1CCC1C2C(O)CC2(C)C(O)CCC12 (configuration not stated)	u	0%	-3%	-11%	u	-6%
Cc1ccc(C(C)C)cc1OCC(=O)N1CCN(Cc2nc(N)c3ccccc3n2)CC1	x	x	35%	x	x	x
c1cc2c(cc1CCNC1C3CC4CC(C3)CC1C4)OCO2 (configuration not stated)	i	0%	-20%	-5%	21µM*	9%
COc1ccc(C=C(C#N)c2ccc(OC)cc2)cc1	18µM*	4%	-12%	u	u	u
Cc1cc(-c2ccccc2)cc(C)[n+]1Cc1ccccc1	5.8µM*	-1%	1%	-18%[9.22 µM]	i	-14%
CCN(C1CCOCC1)C1CNC1	x	x	6%	x	x	x
COc1cc2c(cc1OCc1ccccc1)NC(=O)C21CCN(c2nc(C)cnc2C)CC1	x	x	1%	x	x	x
CN1Cc2ccccc2-n2ccnc2C12CCN(C(=O)Cc1cccs1)CC2	x	x	13%	x	x	x
Cc1c(N=Nc2c(O)n(Cc3ccccc3)c(=O)[nH]c2=O)c(=O)n(-c2ccccc2)n1C	i	-1%	3%	u	3.7µM*	20%
O=C(Nc1ccc2nc(-c3cccs3)c(-c3cccs3)nc2c1)NC1CC1	i	3%[38.3 µM]	u	u	u	18µM*
O=c1ccc2cc(O[C@@H]3O[C@@H](CO)[C@H](O)[C@@H](O)[C@@H]3O)c(O)cc2o1	i	-1%	2%	u	i	18µM*
Cc1ccc(N2C(=O)NC(=O)/C(=C/C=C/c3ccco3)C2=O)cc1	u	-3%	u	16µM*	18µM*	9.2µM*
